An excerpt weighted towards active compounds, which were near 4.5% of everything screened.
PrPC surface inh = reduces human prion protein on the cell surface; cell surface PrPC, TR-FRET read-out; inhibition, % at 13.8 µM; 370,000 compounds, 0.43% hits; AID 720596; in the data active means inhibition above about 24%
BJeLR viability = BJeLR cell viability loss | BJeLR (HRASV12) viability, CellTiter-Glo ATP luminescence, 48 h | inhibition, % (no concentration beside the values) | 300,000 compounds, 0.17% hits; in the data active means inhibition above about 50%
Mtb FBA inh = inhibitors of M. tuberculosis fructose-bisphosphate aldolase. P9WQA3. purified M. tuberculosis FBA, fluorescence read-out. inhibition, % at 1 µM. 360,000 compounds, 2.3% hits. AID 588726
Target sequence (P9WQA3 whole entry, looked up): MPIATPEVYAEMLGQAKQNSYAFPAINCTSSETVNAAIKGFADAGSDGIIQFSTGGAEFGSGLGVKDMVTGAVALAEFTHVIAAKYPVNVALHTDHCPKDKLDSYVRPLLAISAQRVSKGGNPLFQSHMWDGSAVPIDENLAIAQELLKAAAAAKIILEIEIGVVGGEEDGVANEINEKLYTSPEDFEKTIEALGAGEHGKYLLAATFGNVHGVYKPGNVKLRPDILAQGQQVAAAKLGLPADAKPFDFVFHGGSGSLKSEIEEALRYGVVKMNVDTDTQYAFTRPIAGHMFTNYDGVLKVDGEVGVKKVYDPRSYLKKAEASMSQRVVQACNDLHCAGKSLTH
PfHsp40 yeast = restores yeast growth despite PfHsp40 toxicity; S. cerevisiae expressing PfHsp40, growth rescue, ATP luminescence; growth rescue, % at 12.5 µM; 340,000 compounds, 0.68% hits; in the data active means growth rescue above about 28%, passing the limit was not always enough;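 further: yeast W303a lacking pdr1 and pdr3 grown in galactose medium; growth measured after three days at 30 °C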
GDH-TPI counter-1 = counter-screen for M. tuberculosis FBA inhibitors: GDH-TPI coupled enzymes; GDH-TPI coupled enzyme counterscreen, NADH absorbance; inhibition, % at 4.8 µM; 360,000 compounds, 1.2% hits; AID 588335; in the data active means inhibition above about 30%
PrP 5UTR inh = suppresses PrP 5' UTR mRNA reporter expression. cell-based PrP 5' UTR mRNA reporter, plate reader. inhibition, % (concentration not given with the values). 340,000 compounds, 0.35% hits; in the data active means inhibition above about 52%
Mtb FBA confirm = Mtb FBA inhibition, confirmed. inhibition, % at 1 µM. purified M. tuberculosis FBA, fluorescence read-out. 5,600 compounds, 78% hits. shares compounds with Mtb FBA inh
GDH-TPI counter-2 = inhibits GDH-TPI coupling enzymes, flagging Mtb FBA hits. shares compounds with Mtb FBA inh. GDH-TPI coupled enzyme counterscreen, fluorescence. inhibition, % at 1 µM. 5,600 compounds, 81% hits. AID 652141; in the data active means inhibition above about 10%
GDH-TPI dose = GDH-TPI dose response counter-screen for Mtb FBA; 170 compounds, 79% hits; shares compounds with Mtb FBA inh; GDH-TPI coupled enzyme assay, fluorescence, artifact counterscreen; IC50, µM; call rule not given here
Each line names hits and unclear results; the compound was inactive in the other large screens (follow-up assays come after a bar, where shown). Unless noted, no stated cut-off is given here; in the data, active means inhibition above about 27%; inactive means the rest.

O=c1[nH]c(=O)c2cc3ccccc3nc2[nH]1	Mtb FBA inh 75.2 (no result: BJeLR viability) | Mtb FBA confirm 47.4 | GDH-TPI counter-2 45.1
O=S(=O)(Nc1ccc(-c2cn3cccnc3n2)cc1)c1ccccc1	Mtb FBA inh 64 | Mtb FBA confirm inactive | GDH-TPI counter-2 inactive
COc1ccc(S(=O)(=O)N2CCN(C(=O)C3CC(=O)N(c4ccccc4F)C3)CC2)cc1OC (stereo not given)	Mtb FBA inh 33 (no result: BJeLR viability) | Mtb FBA confirm 150 | GDH-TPI counter-2 94
COc1cc2nc3occc3c(OC)c2cc1OC	none
O=S(=O)(Nc1ccc2oc(-c3ccccc3)nc2c1)c1ccccc1	Mtb FBA inh 50 | Mtb FBA confirm 141 | GDH-TPI counter-2 112
CCOC(=O)[C@@]12CCC3=C1N(CCC3)C(=O)[C@H](CC(=O)NCCCOC)C2	none (no result: BJeLR viability, Mtb FBA inh, PfHsp40 yeast, GDH-TPI counter-1, PrP 5UTR inh)
CCN(CC)c1ccc(-c2n[nH]c(=S)n2-c2ccccc2)cc1	Mtb FBA inh 37.0 | Mtb FBA confirm 86.1 | GDH-TPI counter-2 68.2
Cn1cc(/C=C(\NC(=O)c2ccccc2Cl)C(=O)NCCCn2ccnc2)c2ccccc21	none
COC(=O)[C@]12C[C@H](CC(=O)N3CCN(C(=O)c4ccco4)CC3)C(=O)N(Cc3ccco3)C1=C[C@H](C1CCCC1)O[C@@H]2C	none (no result: BJeLR viability, Mtb FBA inh, PfHsp40 yeast, GDH-TPI counter-1, PrP 5UTR inh)
COc1ccc(-c2nc3cccc(C)n3c2NCC2CCCO2)cc1O (stereo not given)	Mtb FBA inh 59 | Mtb FBA confirm 134 | GDH-TPI counter-2 104
CCOC(=O)c1cnc2sc3c(n2c1=O)CCCC3	Mtb FBA inh 108 (no result: BJeLR viability) | Mtb FBA confirm 53 | GDH-TPI counter-2 45
O=C(NN=Cc1ccc(-c2ccccc2)cc1)c1cc(-c2ccc(Cl)cc2)n[nH]1	none (no result: BJeLR viability, Mtb FBA inh, PfHsp40 yeast, GDH-TPI counter-1, PrP 5UTR inh)
CC(=O)N1c2ccc(S(=O)(=O)N3CCCCC3)cc2CC1C(=O)NCc1ccc(N(C)C)cc1 (stereo not given)	none
COc1ccccc1Cc1c(-c2ccc(OC)c(OC)c2)nc2ccc(C)cn12	Mtb FBA inh 45 (no result: BJeLR viability, PfHsp40 yeast, GDH-TPI counter-1, PrP 5UTR inh) | Mtb FBA confirm 119 | GDH-TPI counter-2 94
C/C=C(\C)C(=O)O[C@H](c1cc2ccc(=O)oc2cc1OC)[C@@H](O)C(C)(C)O	Mtb FBA inh 39.7 (no result: BJeLR viability) | Mtb FBA confirm 90.1 | GDH-TPI counter-2 57.8
Cc1ccc(-c2ccc(C(=O)Nc3ccccc3)o2)c2ccccc12	none
COc1ccc(CCNC(=O)C(=O)N2CCCC2)cc1OC	none
COc1cccc(/C=N/c2oc(-c3ccccc3)cc2C#N)c1O	Mtb FBA inh 53.9 | Mtb FBA confirm inactive | GDH-TPI counter-2 inactive
CCC[C@@H](/C=C/C(=O)OC(C)(C)C)Sc1ccccc1OC	none (no result: BJeLR viability, Mtb FBA inh, PfHsp40 yeast, GDH-TPI counter-1, PrP 5UTR inh)
CCOC(=O)C1CCN(C(=O)COc2ccc3c(C)cc(=O)oc3c2)CC1	Mtb FBA inh 34.9 | Mtb FBA confirm 148.0 | GDH-TPI counter-2 135.8
Clc1ccc(/C=C/c2nc3ccccc3[nH]2)c(Cl)c1	Mtb FBA inh 63 | Mtb FBA confirm 60 | GDH-TPI counter-2 44
COc1cccc(C=N[C@@H](CO)[C@@H](O)c2ccc([N+](=O)[O-])cc2)c1O	none
O=C(c1cc(COc2cccc3cnccc23)on1)N1CCCC(CCCO)C1 (stereo not given)	Mtb FBA inh 30 | Mtb FBA confirm 192 | GDH-TPI counter-2 132
Cn1cc2ccc(N)cc2n1	Mtb FBA inh 28.8 (no result: BJeLR viability) | Mtb FBA confirm 68.0 | GDH-TPI counter-2 55.7
Cc1ccc(S(=O)(=O)N2CCN(Cc3cc(C(C)(C)C)ccc3O)CC2)cc1	none
Cc1c(O)c2ccccc2n(-c2ccccc2)c1=O	Mtb FBA inh 47 | Mtb FBA confirm 77 | GDH-TPI counter-2 54
CC(=O)Nc1nc(COc2ccccc2)cs1	none
Cc1ccccc1CN1CCCCC(NC(=O)C2CCC2)C1=O (stereo not given)	none (no result: BJeLR viability, Mtb FBA inh, PfHsp40 yeast, GDH-TPI counter-1, PrP 5UTR inh)
CC1CN(C(=O)c2ccc(NS(=O)(=O)c3ccc(F)c(F)c3)cc2)CC(C)O1 (stereo not given)	none
NC(=O)c1ccccc1NCC(=O)c1ccc(Cl)cc1	Mtb FBA inh 43 | Mtb FBA confirm 159 | GDH-TPI counter-2 124
COc1ccc(CCn2c(-c3ccco3)nc3nc4ccccc4nc32)cc1	none
COC(=O)C(CO)Nc1ncnc2onc(-c3ccc(F)cc3)c12 (stereo not given)	none
CCOC(=O)/C(=N\Nc1ccccc1Cl)N1CC(C)OC(C)C1 (stereo not given)	none
CCOC(=O)c1[nH]c2cc3c(cc2c1NC(=O)CN1CCC2(CC1)OCCO2)OCO3	Mtb FBA inh 106.0 | Mtb FBA confirm inactive | GDH-TPI counter-2 inactive
COc1ccccc1-c1cn(-c2ccccc2)c(=S)[nH]1	none
COc1ccc(CCNC(=O)Nc2ccc3c(c2)c(=O)n(C)n3Cc2ccc(Cl)cc2)cc1OC	Mtb FBA inh 88 (no result: BJeLR viability, PfHsp40 yeast, PrP 5UTR inh) | Mtb FBA confirm 29 | GDH-TPI counter-2 28
C=CCOCCn1[nH]c2ccccc2c1=O	Mtb FBA inh 46.8 (no result: BJeLR viability) | Mtb FBA confirm 129.9 | GDH-TPI counter-2 108.5
Cc1ccc(F)cc1C(=O)N1CCOCC1c1cc(C(=O)Nc2ccccc2)no1 (stereo not given)	none (no result: BJeLR viability, PfHsp40 yeast, PrP 5UTR inh)
C/C=C(\C)C(=O)O[C@@H]([C@H](O)c1cc2ccc(=O)oc2cc1OC)C(C)(C)O	Mtb FBA inh 38.5 (no result: BJeLR viability) | Mtb FBA confirm 42.0 | GDH-TPI counter-2 22.6
Cc1c(O[C@@H]2O[C@H](CO)[C@@H](O)[C@H](O)[C@H]2O)ccc2c1oc(=O)c1ccccc12	Mtb FBA inh 88 (no result: PfHsp40 yeast) | Mtb FBA confirm 62 | GDH-TPI counter-2 52
O=C(c1cc2c(s1)CCCC2)N1CCN(c2ccccc2)CC1	Mtb FBA inh 34.4 | Mtb FBA confirm 83.5 | GDH-TPI counter-2 66.8
c1ccc(Cn2c(SCC3CCCCC3)nnc2-c2cccnc2)cc1	none (no result: BJeLR viability, Mtb FBA inh, PfHsp40 yeast, GDH-TPI counter-1, PrP 5UTR inh)
COC(=O)C1CCN(C(=O)CN2CCC(C(=O)c3ccc(C)cc3)CC2)CC1	none (no result: BJeLR viability, Mtb FBA inh, PfHsp40 yeast, GDH-TPI counter-1, PrP 5UTR inh)
OCCCNc1ncnc2oc(-c3ccccc3)c(-c3ccccc3)c12	Mtb FBA inh 89.1 | Mtb FBA confirm 98.3 | GDH-TPI counter-2 79.0
CCN(CC)c1ccc(C2Nc3cccc4cccc(c34)N2)cc1	none
N#Cc1c(-c2ccco2)cc(-c2ccccc2)[nH]c1=O	Mtb FBA inh 78 | Mtb FBA confirm 80 | GDH-TPI counter-2 68
Cc1ccc(-c2nc3cc(N)ccc3o2)cc1	none
COc1cccc(CNC(=S)Nc2ccc3c(c2)c(=O)n(C)n3Cc2csc(C)n2)c1	none (no result: BJeLR viability, PfHsp40 yeast, PrP 5UTR inh)
Brc1ccc2nc(-c3ccco3)c(CC3CCCCC3)n2c1	none (no result: BJeLR viability, PfHsp40 yeast, GDH-TPI counter-1, PrP 5UTR inh)
Cc1cccc(NC(=O)NNC(=O)c2ccc3ccccc3c2O)c1	Mtb FBA inh 28.7, PfHsp40 yeast 58.3 | Mtb FBA confirm 81.1 | GDH-TPI counter-2 59.0
CC1(C)C=Cc2cc3ccc(=O)oc3cc2O1	Mtb FBA inh 48.2 | Mtb FBA confirm inactive | GDH-TPI counter-2 inactive | GDH-TPI dose 5.66
Cc1cc(OCC(=O)NCCCn2ccnc2)c2c(C)c(C)c(=O)oc2c1	Mtb FBA inh 76 | Mtb FBA confirm 38 | GDH-TPI counter-2 29
COC(=O)c1cc2c(s1)-c1ccc(OC)cc1CC2	Mtb FBA inh 109 | Mtb FBA confirm 107 | GDH-TPI counter-2 94

High-throughput results deposited in PubChem by several laboratories.
